From PubChem
Most compounds without a hit are left out; they make up all but 2.7% or so of the library.
GSIS activator: GLuc luminescence reporter in INS-1E cells, primary screen for activators of glucose-dependent secretion of insulin; 370,000 tested, 0.61% active; INS-1E GLuc reporter insulin secretion, 2-3 h; activation, % at 16.6 µM;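 active = lowest replicate activation of at least 40%, so every replicate reaches that level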;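 also: 0% = median of neutral control wells and 100% = median of IBMX positive control wells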
MITF act: activators of MITF-driven TRPM1 promoter reporter, primary screen, cell-based, SK-MEL-5, luciferase, single point | SK-MEL-5 TRPM1-promoter luciferase, 24 h; % of positive control, neutral wells = 0 | activation, % at 12.5 µM | 300,000 tested, 0.75% active | AID 588334, 2011;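 active = mean activation of at least 80% with every replicate also reaching 80%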;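 also: 0% = neutral control wells and 100% = parthenolide positive control wells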
CFTR F508del cor: F508del CFTR correction, initial screen, CFBE line, single point | activity (quench increase), % at 7.58 µM | CFBE cells, YFP halide quenching; stimulated with forskolin plus potentiator P3; % fluorescence drop versus neutral controls | 350,000 tested, 0.36% active | AID 720511, 2013;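 active = mean added fluorescence quench of at least 8% versus neutral control, with both replicates also reaching 8%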;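 also: cells transiently co-express mutant CFTR-F508del with the halide-sensitive YFP; corrector assay measuring rescue of mutant channel to the surface after 24 h compound exposure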
Wnt act: Wnt/beta-catenin pathway activators, primary screen, cell-based, plate reader, single point; Wnt/beta-catenin reporter cell assay, activator; activation, % at 9.35 µM; 300,000 tested, 1.2% active; in the data active = activation above about 30%, passing the limit was not always enough;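 also: 0% = neutral control wells and 100% = positive control wells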
Env fusion inh: inhibitors of HIV-1 Env-driven cell-cell fusion, primary screen, HeLa-JRFL effector, CEM21 target cells, luciferase; inhibition, % at 12.3 µM; 360,000 tested, 1.1% active; AID 651610, 2012;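 active = mean replicate inhibition score of at least 50 and every replicate individually at or above 50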;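 also: 0% = plate neutral controls and 100% = maraviroc near 300 nM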
The depositor's hits bear a star; · = no result given; [ ] = dose if it differs, or a comment.

SMILES	GSIS activator	MITF act	CFTR F508del cor	Wnt act	Env fusion inh
CCOC(=O)[C@H]1[C@H]2COc3ccc(OC)cc3[C@@H]2N2C(=O)CN(Cc3ccc(Cl)cc3)C(=O)[C@@]12C	-52	-5	-1	2	63*
COc1ccc(NC(=S)Nc2ccc3snnc3c2)cc1	-16	51	-2	4	-15
CN(C)S(=O)(=O)c1cccc(NC(=O)CNc2cccc(S(=O)(=O)N3CCCCC3)c2)c1	·	·	1	-4	64*
CCCCCCCC(=O)OCC(O)CO (stereo not drawn)	26	4	-2	4	4
Cc1ccc(C)c(-n2ccnc2SCC(=O)Nc2cccc(S(=O)(=O)NC3=NCCC3)c2)c1	·	-8	1	47*	13
Cc1cc(NS(=O)(=O)c2ccc(NC(=O)/C=C/c3ccc(Br)cc3)cc2)no1	12	-2	1	-5	-13
COc1ccc2c3c([nH]c2c1)[C@@H](CO)N(C(=O)NC(C)C)CC31CN(C(=O)NC2CCCC2)C1	8	·	·	·	·
COc1ccc(S(=O)(=O)N[C@@H]2C=C[C@H](CC(=O)N3CCC(Cc4ccccc4)CC3)O[C@@H]2CO)cc1	-39	·	-4	·	63*[16.7 µM]
CC(=O)N(C)C[C@H]1Oc2c(N)cccc2C(=O)N(C)C[C@H]1C	-1	·	·	·	·
CCn1c(-c2ccccc2)csc1=Nc1ccc(O)cc1	-10	60	-1	66*	-47
CCS(=O)(=O)N1Cc2ccccc2CC1C(=O)NCc1cccc(OC)c1 (stereo not drawn)	12	91*	1	-2	0
Cc1ccc(C)c(OCc2cc(C(=O)N3C[C@@H](C)O[C@@H](C)C3)no2)c1	-15	125*	-3	37*	-62
CCCNC(=O)N1[C@H](C#N)[C@H](c2ccc(C#Cc3ccc(F)cc3)cc2)[C@@H]1CO	-3	·	8.4*	·	21[16.7 µM]
Cc1noc(C)c1NC(=O)Nc1ccc2c(c1)C(=O)N([C@@H](C)CO)C[C@@H](C)[C@H](CN(C)CC1CCCCC1)O2	40	·	2	·	-3[16.7 µM]
Cc1cccc(Nc2ncnc3ccccc23)c1	10	1	·	47*	-97
CO[C@H](CN(C)S(=O)(=O)c1ccc(Cl)cc1)[C@H](C)CN([C@@H](C)CO)S(=O)(=O)c1cccc(Cl)c1	-33	·	5	·	61*[16.7 µM]
O=C(CN1CCN(c2ccccn2)CC1)Nc1ccc([N+](=O)[O-])cc1C(=O)Nc1ccccc1F	-6	-9	-2	-4	60*
CCN(CC)c1ncnc2c1[nH]c1ccccc12	6	-25	·	-2	·
O=C1NCCN/C1=C\C(=O)c1ccccc1	8	13	-1	0	·
Cc1ccc(NC2CCCN(C(=O)c3cccnc3)C2)cc1C (stereo not drawn)	16	-5	-3	-2	·
COC(=O)C1=C(C)N(Cc2ccccc2)C(=NCc2cccc(C(F)(F)F)c2)N[C@H]1c1cccc(C(F)(F)F)c1	·	-94	·	·	·
CN1C(=O)c2cc(NC(=O)C3CCOCC3)ccc2OC[C@@H]2O[C@H](CC(=O)NC3CCCC3)CC[C@H]21	14	·	-1	·	-1[16.7 µM]
CCCCN1C(C)=CC(=C2C(=O)c3ccccc3C2=O)C=C1C	-1	-11	4	10	-41
C/C(=N\Nc1ccccn1)c1ccc(N2CCOCC2)cc1	9	58	0	29	-32
CC(CCc1ccccc1)NCc1cccc2ccccc12 (stereo not drawn)	31	·	0	-1	66*
SMILES	GSIS activator	MITF act	CFTR F508del cor	Wnt act	Env fusion inh
COc1ccc(S(=O)(=O)Nc2ccc3c(c2)C(=O)N([C@H](C)CO)C[C@@H](C)[C@@H](CN(C)Cc2ccc(C(F)(F)F)cc2)OCCCC[C@H](C)O3)cc1	-9	·	5	·	74*[16.7 µM]
Cc1cc(C(=O)COC(=O)c2ccc(Cl)c(S(N)(=O)=O)c2)c(C)n1CC1CCCO1 (stereo not drawn)	0	13	7	11	-70
COc1cccc(-c2nc(NCc3ccco3)c3ccccc3n2)c1O	76*	-2	·	·	·
CCN(CC)S(=O)(=O)c1ccc(O)c(NC(=O)COc2ccc(S(=O)(=O)N3CCOCC3)cc2)c1	10	5	6	44*	·
Cc1noc(C)c1S(=O)(=O)Nc1ccc2c(c1)C(=O)N([C@H](C)CO)C[C@@H](C)[C@@H](CN(C)C(=O)Nc1ccc3c(c1)OCO3)O2	18	·	0	·	·
CSCC[C@H](NC(=O)[C@@H]1Cc2ccccc2CN1)C(=O)NC1CCCCC1	9	-1	-1	-2	3
COc1cccc(NC(=O)n2ncc3c(C)cccc32)c1	4	9	2	45*	-167
